Measurements as given in PubChem BioAssay (EPA / NIEHS).
The source made the active and inactive calls. Rule for the calls: active = hit-call score of the fitted dose curve at least 0.9, where 1 is the maximum; inactive = score below 0.9.

Assays:
[1] = read-out: TIMP metallopeptidase inhibitor 1 (TIMP1), TIMP1 (gene 7076); assay: BSK_hDFCGF_TIMP1: BioMAP Diversity Plus: hDFCGF Assay for TIMP metallopeptidase inhibitor 1 (TIMP1) Biomarker Activity (AID 2283062); conditions: primary human foreskin fibroblasts; actives raise or lower the signal
Method in brief: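 Primary human foreskin fibroblasts in the hDFCGF system were dosed with compound for 24 h, then TIMP-1 was measured by ELISA. Activity was fitted bidirectionally relative to DMSO control; parallel SRB staining assessed cytotoxicity.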

[2] = read-out: Monokine induced gamma interferon (MIG), CXCL9 (gene 4283); assay: BSK_hDFCGF_MIG: BioMAP Diversity Plus: hDFCGF Assay for Monokine induced gamma interferon (MIG) Biomarker Activity (AID 2283063); conditions: primary human foreskin fibroblasts; actives raise or lower the signal
Method in brief: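 ELISA read-out of MIG from primary human dermal fibroblasts 24 h post-dosing. Gain or loss of signal fitted bidirectionally, DMSO as baseline.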

[3] = read-out: Matrix Metallopeptidase 1 (MMP1), MMP1 (gene 4312); assay: BSK_hDFCGF_MMP1: BioMAP Diversity Plus: hDFCGF Assay for Matrix Metallopeptidase 1 (MMP1) Biomarker Activity (AID 2283064); conditions: primary human foreskin fibroblasts; actives raise or lower the signal
Method in brief: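 Primary human foreskin fibroblasts in the hDFCGF system were dosed with test chemical, and MMP1 was measured by ELISA 24 h later. Values come from bidirectional curve fitting against the DMSO baseline.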

[4] = read-out: Vascular cell adhesion molecule 1 (VCAM1), VCAM1 (gene 7412); assay: BSK_hDFCGF_VCAM1: BioMAP Diversity Plus: hDFCGF Assay for Vascular cell adhesion molecule 1 (VCAM1) Biomarker Activity (AID 2283065); conditions: primary human foreskin fibroblasts; actives raise or lower the signal;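 for AC50: VCAM-1 protein level quantified by ELISA after 24 h chemical exposure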
Method in brief: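 Primary human foreskin fibroblasts (hDFCGF system) were dosed with chemical and VCAM-1 was measured by ELISA 24 h later. Bidirectional curve fitting used DMSO as negative control and activity baseline.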

[5] = read-out: Plasminogen activator inhibitor-1 (PAI1), SERPINE1 (gene 5054); assay: BSK_hDFCGF_PAI1: BioMAP Diversity Plus: hDFCGF Assay for Plasminogen activator inhibitor-1 (PAI1) Biomarker Activity (AID 2283066); conditions: primary human foreskin fibroblasts; actives raise or lower the signal
Method in brief: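 Primary dermal fibroblasts (human foreskin), hDFCGF system; compound 24 h; PAI-1 by ELISA; bidirectional fit vs DMSO control.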

[6] = read-out: Intercellular Adhesion Molecule 1 (ICAM1), ICAM1 (gene 3383); assay: BSK_KF3CT_ICAM1: BioMAP Diversity Plus: KF3CT Assay for Intercellular Adhesion Molecule 1 (ICAM1) Biomarker Activity (AID 2283067); conditions: primary human keratinocytes with fibroblasts; actives raise or lower the signal
Method in brief: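 Human keratinocyte plus foreskin fibroblast primary co-culture was exposed to chemical for 24 h. ICAM-1 was then quantified by ELISA, and the data were fit bidirectionally against DMSO as the negative control and baseline.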

[7] = read-out: Interferon-gamma inducible Protein 10 (IP10), CXCL10 (gene 3627); assay: BSK_KF3CT_IP10: BioMAP Diversity Plus: KF3CT Assay for Interferon-gamma inducible Protein 10 (IP10) Biomarker Activity (AID 2283068); conditions: primary human keratinocytes with fibroblasts; actives raise or lower the signal
Method in brief: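 KF3CT co-culture (keratinocytes + foreskin fibroblasts), 24 h compound, IP-10 by ELISA; bidirectional fit vs DMSO baseline.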

[8] = BSK_KF3CT_SRB: Viability Assessment in the BioMAP Diversity Plus: KF3CT Assay (AID 2283069); conditions: primary human keratinocytes with fibroblasts;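 note: total protein by sulforhodamine B staining as a cytotoxicity measure; read 24 h after compound addition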
Method in brief: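 Human primary keratinocyte plus foreskin fibroblast co-culture exposed to chemicals for 24 h. Total protein measured by 0.1% sulforhodamine B staining after 10% TCA fixation, read at 560 nm; bidirectional fitting versus DMSO baseline.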

[9] = read-out: Interleukin-1 alpha (IL1a), IL1A (gene 3552); assay: BSK_KF3CT_IL1a: BioMAP Diversity Plus: KF3CT Assay for Interleukin-1 alpha (IL1a) Biomarker Activity (AID 2283070); conditions: primary human keratinocytes with fibroblasts; actives raise or lower the signal
Method in brief: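 Human keratinocyte plus foreskin fibroblast primary co-culture, sampled 24 h after chemical dosing. IL-1a measured by ELISA; responses fitted bidirectionally against DMSO baseline (negative control), so gain or loss of signal both count.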

[10] = read-out: TIMP metallopeptidase inhibitor 2 (TIMP2), TIMP2 (gene 7077); assay: BSK_KF3CT_TIMP2: BioMAP Diversity Plus: KF3CT Assay for TIMP metallopeptidase inhibitor 2 (TIMP2) Biomarker Activity (AID 2283071); conditions: primary human keratinocytes with fibroblasts; actives raise or lower the signal
Method in brief: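 Cells: human keratinocytes co-cultured with foreskin fibroblasts. Treat with chemical, 24 h. Measure TIMP-2 by ELISA; fit curves bidirectionally vs DMSO baseline.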

[11] = read-out: Transforming growth factor beta 1 (TGFb1), TGFB1 (gene 7040); assay: BSK_KF3CT_TGFb1: BioMAP Diversity Plus: KF3CT Assay for Transforming growth factor beta 1 (TGFb1) Biomarker Activity (AID 2283072); conditions: primary human keratinocytes with fibroblasts; actives raise or lower the signal
Method in brief: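 Primary human skin cells (keratinocytes, foreskin fibroblasts) were co-cultured, exposed to test chemical and sampled at 24 h. TGF-b1 levels were measured by ELISA and fitted bidirectionally relative to DMSO.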

[12] = read-out: Matrix Metallopeptidase 9 (MMP9), MMP9 (gene 4318); assay: BSK_KF3CT_MMP9: BioMAP Diversity Plus: KF3CT Assay for Matrix Metallopeptidase 9 (MMP9) Biomarker Activity (AID 2283074); conditions: primary human keratinocytes with fibroblasts; actives raise or lower the signal;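 for AC50: MMP9 protein level quantified by ELISA in the co-culture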
Method in brief: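 Keratinocyte plus foreskin fibroblast human primary skin co-culture was dosed with chemical and MMP-9 was quantified by ELISA 24 h later. Bidirectional curve fitting used DMSO as negative control and activity baseline.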

[13] = read-out: urokinase plasminogen activator (uPA), PLAU (gene 5328); assay: BSK_KF3CT_uPA: BioMAP Diversity Plus: KF3CT Assay for urokinase plasminogen activator (uPA) Biomarker Activity (AID 2283075); conditions: primary human keratinocytes with fibroblasts; actives raise or lower the signal
Method in brief: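 Human keratinocyte plus foreskin fibroblast primary co-culture exposed to chemical for 24 h. uPA levels were quantified by ELISA, and activity was fitted bidirectionally against a DMSO negative-control baseline.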

[14] = read-out: CD40, CD40 (gene 958); assay: BSK_LPS_CD40: BioMAP Diversity Plus: LPS Assay for CD40 Biomarker Activity (AID 2283076); conditions: primary human HUVEC with PBMC; actives raise or lower the signal
Method in brief: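 Primary human umbilical vein endothelial cells co-cultured with peripheral blood mononuclear cells, LPS-stimulated, were dosed with chemical and read 24 h later. CD40 levels were measured by ELISA and fitted bidirectionally against DMSO as negative control and baseline.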

[15] = read-out: E-selectin (Homo sapiens) (UniProt P16581); assay: BSK_LPS_Eselectin: BioMAP Diversity Plus: LPS Assay for Eselectin Biomarker Activity (AID 2283077); conditions: primary human HUVEC with PBMC; actives raise or lower the signal
Method in brief: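 Human umbilical vein endothelial cells co-cultured with peripheral blood mononuclear cells under LPS stimulation; E-selectin measured by ELISA 24 h after chemical dosing. Activity fitted bidirectionally against DMSO as negative control and baseline.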

[16] = read-out: Interleukin-8 (IL8), CXCL8 (gene 3576); assay: BSK_LPS_IL8: BioMAP Diversity Plus: LPS Assay for Interleukin-8 (IL8) Biomarker Activity (AID 2283078); conditions: primary human HUVEC with PBMC; actives raise or lower the signal
Method in brief: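 Human umbilical vein endothelial cells co-cultured with PBMC were stimulated with LPS; IL-8 levels were measured by ELISA 24 h after chemical dosing. Activity was fitted bidirectionally against DMSO as negative control and baseline.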

[17] = BSK_LPS_SRB: Viability Assessment in the BioMAP Diversity Plus: LPS Assay (AID 2283079); conditions: primary human HUVEC with PBMC;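 note: total protein by sulforhodamine B absorbance as a cytotoxicity measure; measured one day after compound addition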
Method in brief: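 Human umbilical vein endothelial cells co-cultured with PBMC (LPS system) were dosed for 24 h. Total protein was stained with 0.1% sulforhodamine B after 10% TCA fixation, read at 560 nm, and fitted bidirectionally against DMSO baseline.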

[18] = read-out: Interleukin-1 alpha (IL1a), IL1A (gene 3552); assay: BSK_LPS_IL1a: BioMAP Diversity Plus: LPS Assay for Interleukin-1 alpha (IL1a) Biomarker Activity (AID 2283080); conditions: primary human HUVEC with PBMC; actives raise or lower the signal
Method in brief: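 Human umbilical vein endothelial cells co-cultured with peripheral blood mononuclear cells were LPS-stimulated and exposed to test chemicals for 24 h. IL-1 alpha was quantified by ELISA, with bidirectional curve fitting against DMSO as the negative control and baseline.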

[19] = read-out: Monocyte Chemoattractant Protein-1 (MCP1), CCL2 (gene 6347); assay: BSK_LPS_MCP1: BioMAP Diversity Plus: LPS Assay for Monocyte Chemoattractant Protein-1 (MCP1) Biomarker Activity (AID 2283081); conditions: primary human HUVEC with PBMC; actives raise or lower the signal;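 for AC50: co-culture stimulated with LPS; secreted MCP-1 protein quantified by ELISA in culture supernatant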
Method in brief: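 HUVEC plus PBMC co-culture (human primary cells, LPS system) exposed to test chemical for 24 h; MCP-1 measured by ELISA. Bidirectional curve fitting against DMSO baseline; parallel SRB total-protein staining flags overt cytotoxicity.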

[20] = read-out: C-C motif chemokine 2 (Homo sapiens) (UniProt P13500); assay: BSK_KF3CT_MCP1: BioMAP Diversity Plus: KF3CT Assay for Monocyte Chemoattractant Protein 1 (MCP1/CCL2) Biomarker Activity (AID 2283073); conditions: primary human keratinocytes with fibroblasts; actives raise or lower the signal
Method in brief: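 Human keratinocyte plus foreskin fibroblast primary co-culture exposed to chemical for 24 h. MCP-1 levels measured by ELISA. Bidirectional curve fitting relative to DMSO negative control as baseline.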

Measured: AC50

E-selectin (Homo sapiens), sequence (P16581 whole entry, looked up): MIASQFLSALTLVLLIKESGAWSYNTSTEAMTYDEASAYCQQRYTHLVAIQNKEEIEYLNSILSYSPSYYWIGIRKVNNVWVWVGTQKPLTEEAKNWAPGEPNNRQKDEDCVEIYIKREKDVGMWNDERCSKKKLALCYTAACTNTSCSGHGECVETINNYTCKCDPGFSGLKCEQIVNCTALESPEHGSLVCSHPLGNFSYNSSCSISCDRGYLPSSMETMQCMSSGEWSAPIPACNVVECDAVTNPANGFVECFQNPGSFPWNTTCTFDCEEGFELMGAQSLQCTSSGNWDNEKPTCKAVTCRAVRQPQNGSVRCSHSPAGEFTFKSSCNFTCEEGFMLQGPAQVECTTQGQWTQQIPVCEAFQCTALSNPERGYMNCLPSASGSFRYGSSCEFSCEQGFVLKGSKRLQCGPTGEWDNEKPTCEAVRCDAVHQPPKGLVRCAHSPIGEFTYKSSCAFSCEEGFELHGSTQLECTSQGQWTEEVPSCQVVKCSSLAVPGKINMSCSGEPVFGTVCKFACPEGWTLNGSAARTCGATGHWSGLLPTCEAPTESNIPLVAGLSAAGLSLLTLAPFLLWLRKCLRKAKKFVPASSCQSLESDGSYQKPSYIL

CC(=O)OC/C=C(\C)CCC=C(C)C
not listed: [20]
inactive: all other assays above

Cc1cc(=O)[nH]c(=S)[nH]1
not listed: [13] | [20]
inactive: all other assays above

Nc1ccccc1N
active: [4] 6.75 µM | [12] 20 µM | [14] 5.79 µM
not listed: [17] | [20]
inactive: all other assays above

CN1CCN(Cc2cc(-c3ccc4[nH]c(=O)oc4c3)co2)[C@@H](c2ccc(F)cc2)C1
active: [5] 11.8 µM | [12] 17.6 µM | [17] 25.9 µM | [19] 22.5 µM
not listed: [10]
inactive: all other assays above

COc1cc(C=O)ccc1O
not listed: [17] | [20]
inactive: all other assays above

CCCCCCCCCCCCCO
active: [1] 13.1 µM | [2] 24.3 µM | [3] 15.6 µM | [4] 9.95 µM | [5] 12.9 µM | [6] 36.7 µM | [7] 36.2 µM | [8] 31.9 µM | [9] 35.2 µM | [11] 32.1 µM | [20] 26.1 µM | [12] 31.2 µM | [13] 37.6 µM | [14] 37.8 µM | [16] 34.2 µM
inactive: [15] | [18] | [19]

CCCCCCCC=O
not listed: [10]
inactive: all other assays above

O=C(N[C@@H](Cc1ccccc1)[C@@H](O)C(=O)N1C[C@@H](O)[C@@H](O)C1)c1cc2cc(Cl)ccc2[nH]1
active: [10] 11.9 µM
not listed: [17] | [20]
inactive: all other assays above

CCCCCCCCCCCCCCCC
not listed: [10]
inactive: all other assays above

CCOC(=O)C(C)(C)Oc1ccc(Cl)cc1
not listed: [13] | [17] | [20]
inactive: all other assays above

Cc1nc(C)nc(N2C[C@@H](C)N(c3ccnc([C@@H](C)O)n3)[C@@H](C)C2)n1
not listed: [10] | [17]
inactive: all other assays above

C1CCC(SSC2CCCCC2)CC1
active: [4] 38.4 µM | [5] 30.8 µM | [7] 30 µM | [10] 5.11 µM | [11] 5.33 µM | [12] 13.7 µM | [19] 20 µM
not listed: [13] | [17] | [20]
inactive: all other assays above

Clc1cc(Cl)c(Cl)cc1Cl
not listed: [10]
inactive: all other assays above

CC1(C)CC(N=C=O)CC(C)(CN=C=O)C1 (centres undefined)
not listed: [13] | [17] | [20]
inactive: all other assays above
